Rows were chosen to be rich in hits. Some 2.5% of all compounds tested hit in one or more screens of this group.
Cruzain inh noDet – qHTS Assay for Promiscuous and Specific Inhibitors of Cruzain (without detergent); purified cruzain, Z-FR-AMC fluorescence, no detergent; Potency, µM, without a hit: max response, negative = inhibition, most hits filed as inhibitors; actives 2.3% (n = 200,000); AID 1476, 2009;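 also: plate controls were enzyme without inhibitor for no effect and buffer without enzyme for full effect; nearly all actives have a fitted effect of over 40% in size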
Target sequence (P25779 123-467 limits assumed): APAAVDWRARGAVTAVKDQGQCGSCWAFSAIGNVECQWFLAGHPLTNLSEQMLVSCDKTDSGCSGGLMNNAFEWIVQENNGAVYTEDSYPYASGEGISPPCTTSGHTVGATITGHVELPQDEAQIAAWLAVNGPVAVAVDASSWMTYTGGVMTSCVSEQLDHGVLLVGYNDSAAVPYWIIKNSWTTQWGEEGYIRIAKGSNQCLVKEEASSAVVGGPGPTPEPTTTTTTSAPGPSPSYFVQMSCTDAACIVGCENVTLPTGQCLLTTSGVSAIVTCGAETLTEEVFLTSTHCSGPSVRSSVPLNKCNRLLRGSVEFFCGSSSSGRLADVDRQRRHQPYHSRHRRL
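Purified cruzain at 1.5 nM, pre-incubated 15 min with compound at room temperature in 100 mM sodium acetate pH 5.5, 5 mM DTT, 0.00005% Triton X-100. Reaction started with 2 uM Z-FR-AMC; AMC fluorescence increase over 60 s gives rate.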
Cruzain inh Det – qHTS Assay for Promiscuous and Specific Inhibitors of Cruzain (with detergent); Cruzipain (Trypanosoma cruzi), P25779; purified cruzain, Z-FR-AMC fluorescence, 0.01% Triton; Potency, µM, for the others: max response, negative = inhibition, hits mostly inhibitors; actives 0.43% (n = 200,000); AID 1478, 2009;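 also: plate controls were neutral wells for no effect and buffer without enzyme for full effect; nearly all actives have a fitted effect of over 40% in size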
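Z-FR-AMC hydrolysis (2 uM substrate) by cruzain (1.5 nM) monitored kinetically at ex 360/em 450 nm after 15 min room-temperature compound exposure; 0.01% Triton X-100, pH 5.5, 5 mM DTT.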
Numbers without * were called inactive; ? = inconclusive. Calls follow the shape of the dose curve; as a rule, active = well fitted curve in the direction sought with a large enough effect; inconclusive = small, poorly fitted or top-dose-only effect, or another doubt; inactive = no such curve, though single readings can be large; an effect the other way counts as inactive or inconclusive. Potency is read from the fitted curve at half-maximal effect.

SMILES | Cruzain inh noDet | Cruzain inh Det
COC(=O)c1ccccc1NC(=O)Cn1cnc2sc(C)c(S(=O)(=O)N3CCC(C)CC3)c2c1=O | -9% | 2%
CC(=O)Nc1ccc(NC(=O)CCS(=O)(=O)c2ccc3c(c2)CC(=O)N3C)cc1 | 19% | 0%
Oc1c(C=Nc2cccc3cccnc23)sc2ccccc12 | -3% | -5%
CCc1cccc(C)c1NC(=O)C(CC)n1nc(C)c2c(C)n(-c3ccccc3)nc2c1=O (configuration not stated) | -10% | -3%
Cc1ccc(C(=O)COC(=O)C2CC(=O)N(c3nc(-c4ccccc4)cs3)C2)cc1C (configuration not stated) | 32µM* | 2%
Cc1ccc(Cn2ccc(NC(=O)c3cc(-c4ccc(Cl)cc4)on3)n2)cc1 | 1% | -3%
COc1cc2nc(Nc3cccc(C)c3)nc(N)c2cc1OC | 3% | ?
Cc1cccc(C2=NN(c3ccccc3)[C@@H](C(=O)N3CCOC3=O)[C@@H]2c2ccccc2)c1 | ? | -2%
COc1cc2nc(NCCc3ccc(Cl)cc3)n3nc(-c4ccccc4)nc3c2cc1OC | 0% | 0%
C1=C(CCNc2ncnc3c2[nH]c2ccccc23)CCCC1 | -23% | -16%
COc1cccc(-n2cc(C(=O)OCc3ccc(F)c(F)c3)c3ccccc3c2=O)c1 | -2% | -1%
Cc1ccc(CNc2ncnc3c2cnn3-c2ccccc2)cc1 | 25µM* | 5%
Cc1ccc2c(c1)CCCN2C(=O)c1ccc2c(c1)OCO2 | 6% | -3%
Cc1ccc(NC(=O)C(=O)NCC(c2cccnc2)N2CCN(Cc3ccccc3)CC2)cc1 (configuration not stated) | -10% | -4%
O=S(=O)(c1ccc(Br)cc1)N1CCn2c(nc3ccccc32)C1 | 5µM* | -3%
Cc1cc(Nc2cccc(C(F)(F)F)c2)n2nc(C)nc2n1 | -4% | -1%
O=C(C#Cc1cccc([N+](=O)[O-])c1)c1ccccc1 | -21% | 8.9µM*
CCc1cccc2sc(NC(=O)c3ccc(N4C(=O)CCC4=O)cc3)nc12 | 7.9µM* | 2%
CCc1cccc(NC(=O)c2ccc3c(c2)c(C)c(C)n3Cc2ccc(F)cc2)c1 | 16µM* | 2%
COc1cc(/C(C)=N/NC(=S)NC(C)C)cc(OC)c1OC | 0% | -7%
Cc1ccc(CNC(=O)CCc2c(C)nc3c(-c4ccc(F)cc4)c(C)nn3c2C)cc1 | 8% | 2%
CCCc1c(C)c2cccc(C)c2[nH]c1=O | -11% | 3%
COc1ccc(N2C(=O)CC(S/C(N)=N/N=C/c3ccnc4ccccc34)C2=O)cc1 (configuration not stated) | 10µM* | 25µM*
CCOC(=O)c1cc(-c2ccccc2)n(-c2cccc(C(=O)N(C)c3ccc(C)cc3)c2)c1C | -4% | -4%
Cc1ccc(CCNC(=O)c2ccc3c(c2)c(C)c(C)n3Cc2ccccc2)cc1 | 13µM* | 2%
SMILES | Cruzain inh noDet | Cruzain inh Det
O=C(Cn1cnc2c(cnn2-c2ccc(Cl)cc2)c1=O)NC1CCCCC1 | 10µM* | 2%
COc1cc(/C=C/c2nc(C#N)c(N3CCN(C)CC3)o2)cc(OC)c1OC | 13µM* | -1%
C=CCCC(=O)Nc1nc(C)c(-c2csc(Nc3cc(Cl)ccc3OC)n2)s1 | 16µM* | -4%
COc1ccc(N(C(=O)Cn2nnc3ccccc32)C(C(=O)NCc2ccccc2)c2ccc(F)cc2)cc1 (configuration not stated) | 1% | -2%
COc1ccc2c(c1)[N+](=O)C(/C(C)=N/NC(N)=S)=C(C)[N+]2=O | -1% | -7%
O=C(Nc1nc(-c2ccccc2)cs1)c1cccc([N+](=O)[O-])c1 | ? | -3%
COc1ncc2nc(CCc3ccccc3)c(=O)n(Cc3cccs3)c2n1 | -1% | -2%
Cc1ccc(NC(=O)N2CCC(N3CCN(Cc4ccccc4)C(=O)C3=O)CC2)cc1Cl | 13% | 0%
COc1ccc(-c2onc3ccc(Cl)cc23)cc1 | -5% | -5%
CC1(c2ccccc2)CC(C)(C)N2C(=O)C3(C(C#N)=C(N)Oc4cc(O)ccc43)c3cccc1c32 (configuration not stated) | 12% | -6%
O=C(Oc1oc(-c2ccco2)nc1C=Nc1ccccc1)c1ccoc1 | ? | 22µM*
O=C(CN1C(=O)COc2ccc(S(=O)(=O)Nc3ccccc3)cc21)Nc1cccc(Cl)c1 | ? | -10%
O=C(c1cccc(N2C(=O)C3CC=CCC3C2=O)c1)N1CCN(c2ccccc2)CC1 (configuration not stated) | 16µM* | 22µM*
Cc1cc2c(cc1C)NC(CC(=O)Nc1ccccc1SC(F)(F)F)C(=O)N2 (configuration not stated) | -1% | -3%
O=C(O)c1cc(Cl)cc(Cl)c1 | -1% | 1%
COc1ccc(NCc2cc3cc4c(cc3n(CC(=O)Nc3ccc(C)cc3)c2=O)OCO4)cc1 | 20µM* | -6%
O=C(Nc1nc(-c2ccc3c(c2)Cc2ccccc2-3)cs1)c1ccccc1 | 20µM* | 0%
NC1=C(c2ccc(F)cc2)C(=O)CS1 | 16µM* | ?
COc1ccc(C2/C=C\CC(NC(=O)OCC3c4ccccc4-c4ccccc43)CC(=O)N2Cc2cccc(F)c2)cc1 (configuration not stated) | ? | 1%
Cc1cc(-c2cccs2)c2c(N)c(C(=O)c3ccc4c(c3)OCO4)sc2n1 | 25µM* | -6%
CC(=O)c1ccc(NC(=O)CN2C(=O)/C(=C/C=C/c3ccccc3)SC2=S)cc1 | 10µM* | -8%
COc1ccccc1C(=O)NC(=Nc1nc2ccccc2o1)NC(=O)c1ccccc1OC | ? | 4%
Cc1ccc(NCc2cccn2-c2nnc(N3CCC(C(=O)NCc4ccc(OC(C)C)cc4)CC3)s2)cc1 | -13% | -4%
CSc1cccc(-n2cc(-c3ccc4c(c3)OCO4)[nH]c2=O)c1 | 32µM* | -6%
COc1ccc2[nH]cc(CCNc3ccnc(-c4ccc(C(=O)N(C)C)cc4)n3)c2c1 | 12% | -2%
SMILES | Cruzain inh noDet | Cruzain inh Det
O=C(NCCc1ccccc1)C1CCN(S(=O)(=O)c2cccc3nsnc23)CC1 | -6% | 2%
COc1ccc(/C=C/c2nc(-c3ccccc3O)n[nH]2)cc1 | 13µM* | -13%
COC(=O)c1c(-n2c(C)cc(C=O)c2C)sc2c1CCCC2 | 7.9µM* | 4%
Cc1ccc(S(=O)(=O)/N=C2/C=C(Sc3ncn[nH]3)C(=O)c3ccccc32)cc1 | ? | -7%
CCc1ccc(NC(=O)Cn2nc(C(F)(F)F)c3c2CCC3)cc1 | -18% | -3%
COCCN1CN=C(Nc2nc3ccccc3s2)NC1 | 16µM* | ?
CCN(CC)CCNC(=O)c1cc2c(=O)n(C)c3cc(Cl)ccc3c2s1 | 10% | -3%
